Consider 40 compounds from PubChem BioAssay (NCI).

This is part of a sample that, as a whole, favours compounds with a hit. Of some 83,000 tested, about 20% had one in any assay.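 The endpoint reported here, percent growth, reads 100 for growth as untreated, 0 for no net growth and -100 for all cells dead.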 The source made the active and inactive calls.

For the assay, the system named is HOP-62 NSCLC. The assay is described as follows: NCI-60 one-dose screen, 48 h (100 = growth as untreated, 0 = no growth, -100 = all killed). As to conditions: 10 µM unless noted. The method, then:
Growth inhibition of the HOP-62 human Non-Small Cell Lung tumor cell line is measured as a screen for anti-cancer activity. Cells are grown in 96 well plates and exposed to the test compound for 48 hours. Compounds are tested at a single concentration, which is 10^-5 M for most compounds. The reported endpoint is percent growth (GI% or GIPRCNT), where numbers from 0 - 100% represent growth inhibition, and numbers from -100% - 0 represent cell death. For example, a value of 40 represents 60% growth inhibition. A value of 0 means no net growth occurred over the course of the experiment. A value of -40 indicates 40% of cells at the beginning of the experiment died by the end of the experiment. A value of -100 means all cells are dead at the end of the experiment.
NCI-60 Human Tumor Cell Lines Screen was performed using the standard one-dose NCI protocol, which is described in more detail at https://dtp.cancer.gov/discovery_development/nci-60/default.htm.
Compounds with GIPRCNT values below 10 were considered active. Activity score was based on GIPRCNT using the following formula: […]
Score is 0 for GIPRCNT values of 100 or above, 50 for GIPRCNT values of 0, and 100 for GIPRCNT values of -100.
`COc1cc(C(=O)/C=C/c2c(-c3cccs3)nc3sccn23)cc(OC)c1OC`: the growth was 0.498% (active).
Take `Cc1nn(-c2ccccc2)c2nc3nc4c(c(N)c3c(-c3ccc(Cl)cc3)c12)CCCC4`: the growth is 106% (inactive).
For `Oc1ccccc1/C=N/Nc1nc2ccccc2s1` the value was 49.2% (inactive); for `CCN(CC)c1ccc(/C=C(\C#N)c2cc3ccccc3[nH]2)cc1`, 77.7% (inactive).
With `Cc1cc(=O)[nH]n1-c1cc(Cl)ccc1N` the figure was 103% (inactive); with `Cc1ccc2c(N/N=C\c3ccco3)cc(C)nc2n1`, 83.3% (inactive).
For `O=C1/C(=C/c2ccc(Oc3ccccc3)cc2)N=C(c2ccccc2)N1CCc1cccs1` the value was 104% (inactive); for `O=C1C2CC3C(CC2C(=O)[N]1[Sn]([c]1ccccc1)([c]1ccccc1)[c]1ccccc1)C1(Cl)C(Cl)=C(Cl)C3(Cl)C1(Cl)Cl` (stereo not given), -92.1% (active).
Regarding `Cc1nc(-c2ccccc2)cc2c(O)c(C(=O)N/N=C/Cc3ccccc3)[nH]c(=O)c12`, the growth is 104% (inactive).
For `COc1cc(/C=C/C(=O)C(=Cc2ccc(F)c(F)c2)C(=O)/C=C/c2ccc(O)c(OC)c2)ccc1O` the value was 22.1% (inactive); for `COC(=O)c1c2c(c(C)[n+]([O-])c1C)C(=O)C=C(NCc1ccc(F)c(Cl)c1)C2=O`, -51.9% (active).
With `CCCCC(O)Cn1ncc(C(=O)OCC)c1NC(=O)NCc1ccccc1C(F)(F)F` (stereo not given), the growth was 93.4% (inactive).
For `O=C(Nc1ccc(F)cc1)c1ccc(C(=O)Nc2ccc(F)cc2)cc1` the value was 98.2% (inactive); for `COc1cc2cc(Oc3ccc(NC(=O)Nc4cccc(C(F)(F)F)c4)cc3)c(C)nc2cc1OCCN1CCCCC1`, -68.8% (active); for `CCCCC1COc2cccc3c(SCC(=O)N(C)c4cccc5ccccc45)cc[n+]1c23` (stereo not given), 106% (inactive).
With `COc1ccc(C2SC(C)C(=O)N2CCc2cccs2)cc1OC` (stereo not given) the figure was 94.5% (inactive); with `COc1ccc(/C=N/OCC(O)CNCc2ccccc2)cc1OC1CCCC1` (stereo not given), 93.5% (inactive).
For `CN1CCN(c2ccc3nc(-c4ccc5nc(-c6ccc(C(F)(F)F)cc6)[nH]c5c4)[nH]c3c2)CC1`, the growth is 51.3% (inactive).
On to `NS(=O)(=O)c1cc(Br)c2c(c1)S(=O)(=O)NCN2`, for which the growth was 113% (inactive).
On to `COc1ccc(OC)c2ncccc12`, for which the growth is 90.2% (inactive).
With `Cc1ccc2nc(NC(=O)CSC(=S)N3CCN(C)CC3)sc2c1` the figure was 106% (inactive); with `Cc1ccc(S(=O)(=O)N(c2ccc(Cl)cc2)c2ccc(Br)cc2C(=O)O)cc1`, 105% (inactive).
With `C=CC(=O)N1CC2(CC(n3nc(-c4ccc(Oc5ccccc5)cc4)c4c(N)ncnc43)C2)C1` the figure was 35.7% (inactive); with `Nc1ccccc1-c1n[nH]c(=O)[nH]c1=O`, 112% (inactive); with `CCOC(=O)C1=C(C)N2C(=NC3=C(CCCC/C3=C\c3cc(OC)c(OC)c(OC)c3)C2c2cc(OC)c(OC)c(OC)c2)S1` (stereo not given), 50% (inactive).
With `c1ccc(-c2n(Cc3ccc4ccccc4c3)c3ccccc3[n+]2Cc2ccc3ccccc3c2)cc1` the figure was 4.19% (active).
For the compound `CN1CCc2c(c3ccccc3c3ccccc23)C1`, the growth is 45.8% (inactive).
With `O=C1CCC(N2Cc3c(C#CCCCNC(=O)c4cc5c(o4)C(=O)c4ccccc4C5=O)cccc3C2=O)C(=O)N1` (stereo not given) the figure was -65.3% (active).
Consider `O=C(CCCCCCC(=O)Nc1ccc2c(c1)/C(=C/c1ccc[nH]1)C(=O)N2)NO`, for which the growth is 14% (inactive).
For `FC(F)(F)c1cc(CNc2ncc(Br)c(Cl)n2)cc(C(F)(F)F)c1` the value was 90.2% (inactive).
With `C=C1CC[C@@H]2[C@@](C)(CCC[C@]2(C)C(=O)O)[C@@H]1CC[C@H](CO)CCO` the figure was 100% (inactive); with `COC(=O)c1c2c(c(C)[n+]([O-])c1C)C(=O)C=C(NCc1ccc(Cl)cc1)C2=O`, 2.25% (active).
For `COc1cc(-c2nc3ccccc3o2)cc(CN2CCN(c3ccccc3)CC2)c1O` the value was 47.1% (inactive); for `O=C(N/N=C/c1ccc(F)cc1)c1[nH]c2ccc(I)cc2c1-c1ccccc1`, 38% (inactive); for `COc1ccc(OC)c(/C=C2\Oc3cc(O)ccc3C2=O)c1`, 101% (inactive).
Take `COc1ccc(-c2c(-c3cc4c(c(OC)c3OC)OCO4)noc2N)cc1`: the growth was 35.7% (inactive).
For `CN([N-]C(=O)CC(=O)[N-]N(C)C(=S)c1ccccc1)C(=S)c1ccccc1.[Cu+2]` the value was -98.6% (active); for `Cc1c(NCC(=O)Nc2nc3ccccc3[nH]2)c(=O)n(-c2ccccc2)n1C`, 107% (inactive).
For `O=C1c2ccccc2-c2cn(Cc3ccccc3)c3cccc(c23)C1c1cccnc1` (stereo not given) the value was 36% (inactive); for `COc1ccc(-c2nc3sccn3c2/C=C/C(=O)c2cc(OC)c(OC)c(OC)c2)cc1OC`, 36.9% (inactive).
